What all share (experiment): DAPPL (digital affinity profiling via proximity ligation, sequencing); 10 mM Tris-HCl pH 7.5, 50 mM NaCl, 1 mM DTT, 4% glycerol, room temperature, 30 min; GST-TFs on glutathione beads, 16-mer random dsDNA library, 0.1% formaldehyde crosslink after washing; high values mean tight binding
Holding throughout (details): protein: recombinant; tags: N-terminal GST; dsDNA, one strand shown

One assay addresses T1, GABPA (Homo sapiens, UniProt Q06546 1-454).
T1 sequence: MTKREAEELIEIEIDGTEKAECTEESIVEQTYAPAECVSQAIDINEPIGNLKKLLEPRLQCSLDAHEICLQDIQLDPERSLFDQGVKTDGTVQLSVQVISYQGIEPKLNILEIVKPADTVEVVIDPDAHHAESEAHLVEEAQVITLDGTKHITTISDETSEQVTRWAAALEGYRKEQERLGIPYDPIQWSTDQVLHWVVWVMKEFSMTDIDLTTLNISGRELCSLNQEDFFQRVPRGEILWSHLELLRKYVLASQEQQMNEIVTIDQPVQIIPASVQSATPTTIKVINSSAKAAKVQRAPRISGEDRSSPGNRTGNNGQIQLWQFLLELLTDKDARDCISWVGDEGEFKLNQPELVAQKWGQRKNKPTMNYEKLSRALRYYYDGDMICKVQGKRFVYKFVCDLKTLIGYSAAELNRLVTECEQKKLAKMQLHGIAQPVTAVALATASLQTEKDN
The procedure, abridged:
(§1)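 A tag-only sample was pooled with DNA-barcoded human transcription factors that had been expressed in yeast as GST fusions and captured on glutathione beads. The pools were incubated for 30 min at room temperature with 200 nmole of a random double-stranded 16-mer DNA library in Tris/NaCl/DTT/glycerol buffer, then washed, crosslinked with 0.1% formaldehyde, proximity-ligated (BsaI/T4 ligase, 1 h, 37 °C), PCR-amplified and sequenced on an Illumina NextSeq500. Binding signal is each hexamer's read frequency for a factor divided by its frequency for the tag-only sample.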

The next assay concerns the target ELF1 (Homo sapiens, UniProt P32519 1-619). The essentials:
as §1

The target in a further assay is T2, EHF (Homo sapiens, UniProt Q9NZC4 1-300).
T2 sequence: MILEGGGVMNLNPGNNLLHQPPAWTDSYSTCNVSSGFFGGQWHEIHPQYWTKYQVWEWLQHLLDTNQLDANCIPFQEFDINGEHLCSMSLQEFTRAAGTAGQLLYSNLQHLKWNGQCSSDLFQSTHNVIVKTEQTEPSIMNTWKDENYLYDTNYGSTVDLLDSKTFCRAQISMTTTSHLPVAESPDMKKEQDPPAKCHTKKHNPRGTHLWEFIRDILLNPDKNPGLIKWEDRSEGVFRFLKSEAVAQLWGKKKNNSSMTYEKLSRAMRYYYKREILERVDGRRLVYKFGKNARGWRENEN
The essentials: as §1

A further assay deals with T3, SPIC (Homo sapiens, UniProt Q8N5J4 1-248).
T3 sequence: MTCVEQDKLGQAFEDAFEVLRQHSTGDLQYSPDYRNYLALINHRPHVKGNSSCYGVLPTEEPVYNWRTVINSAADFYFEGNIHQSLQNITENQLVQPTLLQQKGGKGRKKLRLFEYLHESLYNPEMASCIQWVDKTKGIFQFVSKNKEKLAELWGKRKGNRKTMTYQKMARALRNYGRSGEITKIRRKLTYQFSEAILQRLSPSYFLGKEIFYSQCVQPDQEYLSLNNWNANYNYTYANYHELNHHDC
The procedure, abridged:
as §1

The target of the next assay is ELF4 (Homo sapiens, UniProt Q99607 1-663). The procedure, abridged:
as §1

For another assay, the target named is T4, ELK4 (Homo sapiens, UniProt P28324-2 1-405).
T4 sequence: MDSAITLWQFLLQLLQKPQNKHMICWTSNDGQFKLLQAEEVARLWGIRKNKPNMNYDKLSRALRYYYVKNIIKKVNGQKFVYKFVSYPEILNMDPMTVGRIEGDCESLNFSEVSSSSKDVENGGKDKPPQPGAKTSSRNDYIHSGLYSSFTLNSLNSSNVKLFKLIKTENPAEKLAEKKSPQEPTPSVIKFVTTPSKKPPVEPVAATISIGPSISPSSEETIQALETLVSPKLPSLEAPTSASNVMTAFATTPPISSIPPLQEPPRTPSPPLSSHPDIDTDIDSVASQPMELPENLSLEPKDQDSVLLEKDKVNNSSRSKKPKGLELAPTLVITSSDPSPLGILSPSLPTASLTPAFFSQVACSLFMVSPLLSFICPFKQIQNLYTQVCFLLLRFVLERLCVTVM
The essentials: as §1

The target of another assay is T5, ELF3 (Homo sapiens, UniProt P78545 1-371).
T5 sequence: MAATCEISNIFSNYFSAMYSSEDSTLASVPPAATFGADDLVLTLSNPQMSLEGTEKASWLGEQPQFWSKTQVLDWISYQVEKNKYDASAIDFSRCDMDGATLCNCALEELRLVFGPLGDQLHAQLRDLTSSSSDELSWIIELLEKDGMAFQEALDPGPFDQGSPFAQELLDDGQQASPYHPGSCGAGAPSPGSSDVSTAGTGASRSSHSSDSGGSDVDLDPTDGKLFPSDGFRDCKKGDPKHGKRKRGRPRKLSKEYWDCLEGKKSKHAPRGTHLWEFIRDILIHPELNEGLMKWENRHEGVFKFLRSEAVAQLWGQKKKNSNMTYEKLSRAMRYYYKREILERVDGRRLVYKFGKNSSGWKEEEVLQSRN
The procedure, abridged: as §1

A further assay has as its target T6, ERF (Homo sapiens, UniProt P50548 1-548).
T6 sequence: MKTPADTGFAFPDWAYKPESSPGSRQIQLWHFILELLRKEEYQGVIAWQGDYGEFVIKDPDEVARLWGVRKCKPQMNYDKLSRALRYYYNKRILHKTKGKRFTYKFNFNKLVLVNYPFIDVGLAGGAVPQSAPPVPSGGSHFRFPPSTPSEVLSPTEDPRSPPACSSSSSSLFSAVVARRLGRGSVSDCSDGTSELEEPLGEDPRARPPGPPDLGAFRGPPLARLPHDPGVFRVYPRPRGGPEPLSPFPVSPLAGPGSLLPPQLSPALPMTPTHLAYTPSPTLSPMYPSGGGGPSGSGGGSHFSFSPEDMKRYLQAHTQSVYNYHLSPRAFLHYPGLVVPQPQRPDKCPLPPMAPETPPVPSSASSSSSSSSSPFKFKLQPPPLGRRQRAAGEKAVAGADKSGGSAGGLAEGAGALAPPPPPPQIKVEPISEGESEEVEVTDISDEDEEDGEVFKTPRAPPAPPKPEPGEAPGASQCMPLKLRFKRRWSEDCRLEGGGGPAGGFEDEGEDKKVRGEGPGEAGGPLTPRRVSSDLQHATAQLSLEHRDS
The procedure, abridged: as §1

A further assay concerns the target T7, ETV3L (Homo sapiens, UniProt Q6ZN32 1-361).
T7 sequence: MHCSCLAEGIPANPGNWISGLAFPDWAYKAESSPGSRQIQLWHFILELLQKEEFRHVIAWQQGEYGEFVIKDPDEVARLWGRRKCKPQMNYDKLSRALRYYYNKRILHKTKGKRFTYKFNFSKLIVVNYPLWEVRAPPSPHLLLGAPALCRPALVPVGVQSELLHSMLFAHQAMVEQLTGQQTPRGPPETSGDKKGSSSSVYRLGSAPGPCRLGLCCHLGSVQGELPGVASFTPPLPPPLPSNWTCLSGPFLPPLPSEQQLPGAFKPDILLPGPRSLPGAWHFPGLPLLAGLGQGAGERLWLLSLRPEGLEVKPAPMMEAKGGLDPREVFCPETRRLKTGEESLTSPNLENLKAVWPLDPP
The essentials:
as §1

The next assay concerns the target T8, ETS2 (Homo sapiens, UniProt P15036 1-469).
T8 sequence: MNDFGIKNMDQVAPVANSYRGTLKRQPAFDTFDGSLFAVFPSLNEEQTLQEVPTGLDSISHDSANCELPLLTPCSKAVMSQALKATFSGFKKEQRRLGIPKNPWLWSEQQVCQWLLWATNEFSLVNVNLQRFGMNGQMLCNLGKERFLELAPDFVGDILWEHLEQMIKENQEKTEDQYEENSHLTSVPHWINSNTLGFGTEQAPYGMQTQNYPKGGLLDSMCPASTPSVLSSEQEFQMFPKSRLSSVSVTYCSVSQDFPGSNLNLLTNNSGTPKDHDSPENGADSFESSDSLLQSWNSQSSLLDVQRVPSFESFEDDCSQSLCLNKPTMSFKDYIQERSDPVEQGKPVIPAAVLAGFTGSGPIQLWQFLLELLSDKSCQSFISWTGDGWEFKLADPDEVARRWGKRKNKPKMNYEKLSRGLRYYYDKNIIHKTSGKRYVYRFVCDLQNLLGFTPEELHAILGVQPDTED
The procedure, abridged:
as §1

A further assay concerns the target T9, ETV7 (Homo sapiens, UniProt Q9Y603 1-341).
T9 sequence: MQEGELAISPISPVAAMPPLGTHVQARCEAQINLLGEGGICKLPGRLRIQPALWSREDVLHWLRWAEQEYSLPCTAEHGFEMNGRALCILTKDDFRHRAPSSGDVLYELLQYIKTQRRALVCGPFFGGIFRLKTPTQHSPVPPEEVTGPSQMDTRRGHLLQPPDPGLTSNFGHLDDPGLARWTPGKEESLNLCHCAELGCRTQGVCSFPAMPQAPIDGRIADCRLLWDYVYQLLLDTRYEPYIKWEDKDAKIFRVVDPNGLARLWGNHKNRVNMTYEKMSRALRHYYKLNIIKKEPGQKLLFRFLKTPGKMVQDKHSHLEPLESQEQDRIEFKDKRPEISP
The essentials:
as §1

The target in another assay is ETV6 (Homo sapiens, UniProt P41212 1-452). The procedure, abridged:
as §1

Chain of ELF1 (P32519 whole entry): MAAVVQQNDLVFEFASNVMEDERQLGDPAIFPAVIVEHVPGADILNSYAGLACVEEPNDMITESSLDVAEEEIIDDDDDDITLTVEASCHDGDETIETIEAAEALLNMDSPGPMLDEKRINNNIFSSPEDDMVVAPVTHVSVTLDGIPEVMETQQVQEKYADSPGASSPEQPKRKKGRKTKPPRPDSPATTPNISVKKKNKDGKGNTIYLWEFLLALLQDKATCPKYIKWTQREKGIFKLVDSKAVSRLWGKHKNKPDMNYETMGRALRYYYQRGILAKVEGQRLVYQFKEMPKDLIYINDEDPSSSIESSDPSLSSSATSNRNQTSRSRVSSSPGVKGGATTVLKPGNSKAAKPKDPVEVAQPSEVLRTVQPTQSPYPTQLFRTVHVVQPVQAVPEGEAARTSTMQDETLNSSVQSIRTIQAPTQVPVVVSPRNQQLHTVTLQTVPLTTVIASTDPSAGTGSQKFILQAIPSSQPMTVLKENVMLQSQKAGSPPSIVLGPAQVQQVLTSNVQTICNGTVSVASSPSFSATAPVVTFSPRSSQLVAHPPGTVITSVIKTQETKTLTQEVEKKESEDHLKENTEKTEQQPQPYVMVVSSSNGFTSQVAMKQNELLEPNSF
Chain of ETV6 (P41212 whole entry): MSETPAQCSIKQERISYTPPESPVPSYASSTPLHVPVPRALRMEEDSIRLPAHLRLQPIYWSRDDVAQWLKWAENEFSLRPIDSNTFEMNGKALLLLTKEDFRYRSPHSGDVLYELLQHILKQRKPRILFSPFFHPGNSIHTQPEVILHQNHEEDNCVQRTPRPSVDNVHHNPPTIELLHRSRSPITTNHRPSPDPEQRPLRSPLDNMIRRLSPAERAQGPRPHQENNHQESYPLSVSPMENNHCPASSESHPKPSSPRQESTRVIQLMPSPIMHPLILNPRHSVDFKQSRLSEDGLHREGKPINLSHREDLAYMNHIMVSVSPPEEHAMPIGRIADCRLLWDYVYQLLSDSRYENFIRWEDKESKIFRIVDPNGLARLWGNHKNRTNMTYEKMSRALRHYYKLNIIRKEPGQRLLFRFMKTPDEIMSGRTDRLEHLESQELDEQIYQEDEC
Chain of ELF4 (Q99607 whole entry): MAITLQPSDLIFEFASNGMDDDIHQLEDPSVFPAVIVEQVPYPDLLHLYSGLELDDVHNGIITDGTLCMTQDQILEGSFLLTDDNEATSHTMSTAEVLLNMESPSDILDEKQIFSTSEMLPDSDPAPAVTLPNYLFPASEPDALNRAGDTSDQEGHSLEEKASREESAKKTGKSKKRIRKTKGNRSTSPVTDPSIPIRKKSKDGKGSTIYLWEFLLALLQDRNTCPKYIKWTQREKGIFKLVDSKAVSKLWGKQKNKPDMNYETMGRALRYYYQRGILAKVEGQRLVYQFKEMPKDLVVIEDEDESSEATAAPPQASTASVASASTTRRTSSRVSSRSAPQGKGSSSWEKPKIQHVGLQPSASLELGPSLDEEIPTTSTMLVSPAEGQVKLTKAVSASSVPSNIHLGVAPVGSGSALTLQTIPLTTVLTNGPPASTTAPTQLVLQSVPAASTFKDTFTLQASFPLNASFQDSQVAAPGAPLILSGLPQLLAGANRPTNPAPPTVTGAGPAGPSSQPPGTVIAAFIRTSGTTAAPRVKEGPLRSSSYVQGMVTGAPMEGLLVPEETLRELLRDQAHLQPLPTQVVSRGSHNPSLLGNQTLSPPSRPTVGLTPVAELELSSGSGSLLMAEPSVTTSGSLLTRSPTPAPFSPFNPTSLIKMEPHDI

For the sequence ACCTAG, the binding signal in the assay with GABPA was 1.14 fold enrichment (6-mer frequency, TF over GST control); in the assay with ELF1 it was 1.06 fold enrichment (6-mer frequency, TF over GST control); with EHF, 1.04 fold enrichment (6-mer frequency, TF over GST control); in the assay with SPIC it was 1.01 fold enrichment (6-mer frequency, TF over GST control); with ELF4 it was 1.06 fold enrichment (6-mer frequency, TF over GST control); in the assay with ELK4, 1.08 fold enrichment (6-mer frequency, TF over GST control). The binding signal in the assay with ELF3 is 1.02 fold enrichment (6-mer frequency, TF over GST control); in the assay with ERF it was 1.06 fold enrichment (6-mer frequency, TF over GST control); in the assay with ETV3L it was 1.05 fold enrichment (6-mer frequency, TF over GST control); in the assay with ETS2, 1.06 fold enrichment (6-mer frequency, TF over GST control); in the assay with ETV7, 1.11 fold enrichment (6-mer frequency, TF over GST control); with ETV6, 1.02 fold enrichment (6-mer frequency, TF over GST control).

Values taken from paper PMC7862700, “An all-to-all approach to the identification of sequence-specific readers for epigenetic DNA modifications on cytosine”.
